Data taken from the supplement of paper PMC10849652.
About 8,800 targets were measured; listed, in parts, are those with a hit and a random draw of the rest. About 0.5% of all pairs of compound and target were hits.

How the values were obtained:
Assay in all cases: log2 fold change, soluble protein after heating vs DMSO (PISA); higher = thermal stabilisation; K562 lysate, 10 uM; active = over 0.2 and 3.5 SD of the protein, either way, in both replicates (recomputed)
erlotinib = compound: C#Cc1cccc(Nc2ncnc3cc(OCCOC)c(OCCOC)cc23)c1 [erlotinib]
Outline: (§1)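 Quantification was by TMTpro 16plex LC-MS/MS with equalised channel sums, applied to the supernatant after 21,000xg for 90 min. Samples were crude K562 extract at 1 mg/mL protein in PBS pH 7.4 with 1 mM MgCl2, treated with 10 μM compound for 30 min, heated for 3 min across 48°C-58°C, pooled and brought to 0.5% NP-40 at 4°C. Values are log-two fold changes in thermal stability relative to solvent controls, from duplicates.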

[1] = compound: C/C(=N\NC(=O)C1=CC(=CC=C1)S(=O)(=O)N2CCOCC2)/C3=C(C=CC(=C3)Cl)O
Outline: as §1

[2] = compound: C1=CC(=CC=C1C2=NC3=C(N2)C=C(C=C3)C(=O)N)OC4=CC=C(C=C4)Cl
Outline: as §1

[3] = compound: C1=CC2=C(C=CC(=C2)/C=C\3/C(=O)NC(=NCC4=CC=CS4)S3)N=C1
Outline: as §1

[4] = compound: C1=CC2=NC=CN=C2C=C1/C=C/3\C(=O)NC(=O)S3
Outline: as §1

[5] = compound: C1=CC=C(C=C1)C2=NC(=C(N2)C3=CC=NC=C3)C4=CC(=C(C=C4)Cl)O
Outline: as §1

[6] = compound: C1=CC=C2C(=C1)C3=NNC4=CC=CC(=C43)C2=O
Outline: as §1

[7] = compound: C1CCN(C1)C(=O)NC2=CC=CC(=C2)NC3=NC=C(C(=N3)NCCC4=CN=CN4)Br
Outline: as §1

[8] = compound: C1CN(CCC1(CC2=CC=C(C=C2)Cl)N)C3=NC=NC4=C3C=CN4
Outline: as §1

IRAK-1-4 Inhibitor I = compound: C1COCCN1CCN2C3=CC=CC=C3N=C2NC(=O)C4=CC(=CC=C4)[N+](=O)[O-] [IRAK-1-4 Inhibitor I]
Outline: as §1

ibrutinib = compound: C=CC(=O)N1CCC[C@@H](n2nc(-c3ccc(Oc4ccccc4)cc3)c3c(N)ncnc32)C1 [ibrutinib]
Outline: as §1

[9] = compound: CC(=O)c1cnc2ccc(-c3cc(Cl)c(O)c(Cl)c3)nc2c1N[C@H]1CC[C@H](CN(C)C)CC1
Outline: as §1

ralimetinib = compound: CC(C)(C)Cn1c(N)nc2ccc(-c3[nH]c(C(C)(C)C)nc3-c3ccc(F)cc3)nc21 [ralimetinib]
Outline: as §1

[10] = compound: CC(C)(O)CC(=O)NCCn1ccc2ncnc(Nc3ccc(Oc4cccc(C(F)(F)F)c4)c(Cl)c3)c21
Outline: as §1

[11] = compound: CC(C)C1=C2N=C(C=C(N2N=C1)NCC3=CC=CC=C3)NCCCCCCN
Outline: as §1

[12] = compound: CC1=C(C(CC(=O)N1)C2=CC=C(C=C2)C(F)(F)F)C(=O)NC3=C(C=C4C(=C3)C=NN4)F
Outline: as §1

[13] = compound: CC1=C(C2=C(C=C1)C(=O)C3=CC=CC=C3N2CCCN)C
Outline: as §1

[14] = compound: CC1=C(C=C(C=C1)NC(=O)C2=CC(=CC=C2)C(C)(C)C#N)NC3=CC4=C(C=C3)N=CN(C4=O)C
Outline: as §1

[15] = compound: CC1=C(C=C(C=C1)NC(=O)C2=CC(=CC=C2)N(C)C)NC(=O)C3=CC=C(C=C3)O
Outline: as §1

[16] = compound: CC1=CC=C(C=C1)SC2=C3C=C(SC3=CN=C2)C(=O)N
Outline: as §1

Measured: log2 fold change

PFAS (UniProt O15067)
inactive: erlotinib 0.014 | [1] 0.03 | [2] 0.006 | [3] 0.015 | [4] 0.011 | [5] -0.017 | [6] -0.018 | [7] -0.026 | [8] 0.001 | IRAK-1-4 Inhibitor I -0.006 | ibrutinib -0.007 | [9] -0.016 | ralimetinib 0.03 | [10] 0.006 | [11] 0.003 | [12] -0.015 | [13] -0.003 | [14] -0.041 | [15] 0.032 | [16] 0.002

PLEKHA5 isoform 6 (UniProt Q9HAU0)
UniProt Q9HAU0, sequence (Q9HAU0 whole entry, looked up): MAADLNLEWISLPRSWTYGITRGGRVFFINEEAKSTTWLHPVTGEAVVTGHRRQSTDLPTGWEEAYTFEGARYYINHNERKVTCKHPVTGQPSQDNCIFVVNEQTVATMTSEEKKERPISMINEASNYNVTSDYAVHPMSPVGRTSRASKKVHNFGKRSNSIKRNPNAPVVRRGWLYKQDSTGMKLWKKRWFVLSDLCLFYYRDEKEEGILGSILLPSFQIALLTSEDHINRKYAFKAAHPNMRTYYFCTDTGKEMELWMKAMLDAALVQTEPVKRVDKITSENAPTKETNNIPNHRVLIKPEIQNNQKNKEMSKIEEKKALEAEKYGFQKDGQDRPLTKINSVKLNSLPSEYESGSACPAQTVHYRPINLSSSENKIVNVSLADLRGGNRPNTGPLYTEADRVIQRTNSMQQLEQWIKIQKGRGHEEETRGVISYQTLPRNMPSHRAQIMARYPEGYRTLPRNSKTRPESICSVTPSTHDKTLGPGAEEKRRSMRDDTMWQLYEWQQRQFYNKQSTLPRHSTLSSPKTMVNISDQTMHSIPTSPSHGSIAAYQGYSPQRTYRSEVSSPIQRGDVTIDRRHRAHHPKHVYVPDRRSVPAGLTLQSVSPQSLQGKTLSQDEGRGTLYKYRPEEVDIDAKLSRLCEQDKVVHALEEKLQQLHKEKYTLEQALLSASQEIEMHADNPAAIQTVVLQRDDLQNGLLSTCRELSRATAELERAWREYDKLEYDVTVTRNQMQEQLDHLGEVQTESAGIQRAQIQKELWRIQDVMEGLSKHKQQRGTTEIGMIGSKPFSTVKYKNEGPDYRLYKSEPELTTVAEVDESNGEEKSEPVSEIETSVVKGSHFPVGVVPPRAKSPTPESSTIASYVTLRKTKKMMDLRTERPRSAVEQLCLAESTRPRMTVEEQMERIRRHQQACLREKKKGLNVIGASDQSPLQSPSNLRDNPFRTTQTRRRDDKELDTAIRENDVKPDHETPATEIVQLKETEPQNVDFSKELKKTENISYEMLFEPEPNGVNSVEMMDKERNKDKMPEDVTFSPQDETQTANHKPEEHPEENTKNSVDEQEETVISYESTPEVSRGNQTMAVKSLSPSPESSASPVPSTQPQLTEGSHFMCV
inactive: erlotinib -0.007 | [1] -0.021 | [2] 0.016 | [3] -0.058 | [4] 0.087 | [5] -0.021 | [6] -0.007 | [7] -0.002 | [8] -0.04 | IRAK-1-4 Inhibitor I 0.019 | ibrutinib 0.075 | [9] 0.003 | ralimetinib -0.004 | [10] -0.001 | [11] 0.069 | [12] -0.013 | [13] -0.033 | [14] 0.028 | [15] 0.022 | [16] -0.036

PHKA1 (UniProt P46020)
UniProt P46020, sequence (P46020 whole entry, looked up): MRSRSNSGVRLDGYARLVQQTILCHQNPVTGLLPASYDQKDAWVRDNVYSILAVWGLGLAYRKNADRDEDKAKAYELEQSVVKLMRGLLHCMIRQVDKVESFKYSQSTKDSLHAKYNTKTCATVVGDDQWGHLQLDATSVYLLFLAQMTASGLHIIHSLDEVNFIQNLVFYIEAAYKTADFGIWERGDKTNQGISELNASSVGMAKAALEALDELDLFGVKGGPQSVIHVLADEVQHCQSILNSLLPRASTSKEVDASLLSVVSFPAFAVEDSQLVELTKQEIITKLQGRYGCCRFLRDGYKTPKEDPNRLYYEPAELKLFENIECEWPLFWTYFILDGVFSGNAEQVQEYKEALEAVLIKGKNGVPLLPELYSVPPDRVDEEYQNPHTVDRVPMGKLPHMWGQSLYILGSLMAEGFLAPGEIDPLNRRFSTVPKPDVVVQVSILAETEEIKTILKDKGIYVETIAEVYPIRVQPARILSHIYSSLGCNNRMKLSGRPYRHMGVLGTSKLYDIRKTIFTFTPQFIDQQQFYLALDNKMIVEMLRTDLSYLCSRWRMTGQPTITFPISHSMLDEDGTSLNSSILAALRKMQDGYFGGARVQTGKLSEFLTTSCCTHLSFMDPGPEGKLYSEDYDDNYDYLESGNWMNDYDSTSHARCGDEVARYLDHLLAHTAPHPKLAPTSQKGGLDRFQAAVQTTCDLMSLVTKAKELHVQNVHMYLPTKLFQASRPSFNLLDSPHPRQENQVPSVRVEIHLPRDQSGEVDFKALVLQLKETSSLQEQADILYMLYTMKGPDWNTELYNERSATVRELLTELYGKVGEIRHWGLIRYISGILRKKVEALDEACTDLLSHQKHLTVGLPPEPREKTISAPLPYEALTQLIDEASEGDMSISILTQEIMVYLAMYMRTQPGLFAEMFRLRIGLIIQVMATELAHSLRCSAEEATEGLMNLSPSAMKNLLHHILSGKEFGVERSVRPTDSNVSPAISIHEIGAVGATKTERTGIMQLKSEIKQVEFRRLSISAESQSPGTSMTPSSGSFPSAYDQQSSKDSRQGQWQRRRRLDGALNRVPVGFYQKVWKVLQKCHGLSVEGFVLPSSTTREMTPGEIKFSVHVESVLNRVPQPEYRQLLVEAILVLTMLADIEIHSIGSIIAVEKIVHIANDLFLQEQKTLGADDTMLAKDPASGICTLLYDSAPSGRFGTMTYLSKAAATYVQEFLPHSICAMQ
inactive: erlotinib -0.011 | [1] 0.003 | [2] -0.015 | [3] 0.063 | [4] 0.078 | [5] -0.027 | [6] 0.205 | [7] 0.05 | [8] 0.026 | IRAK-1-4 Inhibitor I 0.01 | ibrutinib -0.045 | [9] 0.012 | ralimetinib 0.03 | [10] -0.031 | [11] -0.053 | [12] 0.004 | [13] -0.019 | [14] -0.005 | [15] 0.032 | [16] 0.003

PRKAB2 (UniProt O43741)
UniProt O43741, sequence (O43741 whole entry, looked up): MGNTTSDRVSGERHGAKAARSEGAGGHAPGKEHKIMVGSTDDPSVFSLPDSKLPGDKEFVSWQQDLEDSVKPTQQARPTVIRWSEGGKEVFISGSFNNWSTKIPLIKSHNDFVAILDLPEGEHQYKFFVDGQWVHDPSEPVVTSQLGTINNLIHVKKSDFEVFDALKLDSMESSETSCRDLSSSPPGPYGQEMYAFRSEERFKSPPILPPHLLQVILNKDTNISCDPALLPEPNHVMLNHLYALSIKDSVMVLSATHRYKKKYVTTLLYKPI
inactive: erlotinib -0.032 | [1] -0.165 | [2] 0.096 | [3] -0.041 | [4] 0.031 | [5] 0.039 | [6] 0.153 | [7] 0.196 | [8] 0.042 | IRAK-1-4 Inhibitor I 0.24 | ibrutinib -0.041 | [9] -0.018 | ralimetinib 0.093 | [10] -0.129 | [11] -0.025 | [12] 0.086 | [13] -0.066 | [14] -0.082 | [15] 0.035 | [16] -0.008

PDCD6IP isoform 2 (UniProt Q8WUM4)
UniProt Q8WUM4, sequence (Q8WUM4 whole entry, looked up): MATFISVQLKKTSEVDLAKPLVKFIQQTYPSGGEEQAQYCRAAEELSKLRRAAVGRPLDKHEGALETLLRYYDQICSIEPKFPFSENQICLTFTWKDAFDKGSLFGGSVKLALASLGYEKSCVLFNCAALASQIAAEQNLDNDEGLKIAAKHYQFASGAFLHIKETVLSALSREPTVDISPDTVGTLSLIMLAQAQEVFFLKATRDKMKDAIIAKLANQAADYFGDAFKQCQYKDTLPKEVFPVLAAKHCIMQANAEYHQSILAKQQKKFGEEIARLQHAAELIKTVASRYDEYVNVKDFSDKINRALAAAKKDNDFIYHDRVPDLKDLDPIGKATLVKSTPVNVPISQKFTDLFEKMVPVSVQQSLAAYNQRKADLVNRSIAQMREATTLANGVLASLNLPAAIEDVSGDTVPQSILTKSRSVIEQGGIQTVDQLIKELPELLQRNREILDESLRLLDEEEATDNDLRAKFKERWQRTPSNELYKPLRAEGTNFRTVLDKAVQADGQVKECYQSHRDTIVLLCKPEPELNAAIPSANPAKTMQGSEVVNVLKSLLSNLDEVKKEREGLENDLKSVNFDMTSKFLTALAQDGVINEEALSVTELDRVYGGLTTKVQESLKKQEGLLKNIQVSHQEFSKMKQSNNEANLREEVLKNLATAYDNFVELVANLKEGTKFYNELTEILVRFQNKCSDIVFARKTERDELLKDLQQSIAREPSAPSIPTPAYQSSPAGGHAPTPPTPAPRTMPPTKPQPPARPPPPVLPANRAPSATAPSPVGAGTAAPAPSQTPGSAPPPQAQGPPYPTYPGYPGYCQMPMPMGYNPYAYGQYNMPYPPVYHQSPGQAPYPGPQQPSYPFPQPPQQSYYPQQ
inactive: erlotinib 0.027 | [1] 0.046 | [2] 0.009 | [3] 0.01 | [4] -0.02 | [5] 0.007 | [6] -0.007 | [7] 0.002 | [8] 0.007 | IRAK-1-4 Inhibitor I -0.002 | ibrutinib -0.035 | [9] 0.009 | ralimetinib 0.003 | [10] 0.025 | [11] 0.013 | [12] -0.006 | [13] 0.046 | [14] -0.013 | [15] 0.029 | [16] 0.016

PXMP4 (UniProt Q9Y6I8)
UniProt Q9Y6I8, sequence (Q9Y6I8 whole entry, looked up): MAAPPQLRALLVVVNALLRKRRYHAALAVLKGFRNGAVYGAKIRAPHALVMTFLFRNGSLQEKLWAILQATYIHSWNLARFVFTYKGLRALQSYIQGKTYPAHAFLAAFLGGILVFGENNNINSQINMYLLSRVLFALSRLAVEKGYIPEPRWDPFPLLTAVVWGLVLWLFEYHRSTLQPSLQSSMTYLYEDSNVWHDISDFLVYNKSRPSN
inactive: erlotinib 0.024 | [1] 0.068 | [2] 0.084 | [3] -0.053 | [4] 0.013 | [5] 0.053 | [6] -0.038 | [7] 0.043 | [8] 0.022 | IRAK-1-4 Inhibitor I 0.016 | ibrutinib -0.022 | [9] 0 | ralimetinib 0.012 | [10] -0.076 | [11] -0.18 | [12] -0.008 | [13] 0.066 | [14] 0.234 | [15] -0.007 | [16] 0.023

PDF (UniProt Q9HBH1)
UniProt Q9HBH1, sequence (Q9HBH1 whole entry, looked up): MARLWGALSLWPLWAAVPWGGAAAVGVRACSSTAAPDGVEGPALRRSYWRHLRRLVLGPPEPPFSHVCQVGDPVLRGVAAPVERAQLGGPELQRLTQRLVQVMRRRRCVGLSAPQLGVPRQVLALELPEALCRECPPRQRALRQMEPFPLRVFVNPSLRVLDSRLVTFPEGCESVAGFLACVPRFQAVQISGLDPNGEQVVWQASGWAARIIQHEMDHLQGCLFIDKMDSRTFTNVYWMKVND
inactive: erlotinib 0.033 | [1] 0.07 | [2] -0.072 | [3] 0.005 | [4] -0.066 | [5] 0.066 | [6] -0.013 | [7] 0.047 | [8] -0.063 | IRAK-1-4 Inhibitor I 0.055 | ibrutinib 0.054 | [9] 0.016 | ralimetinib -0.014 | [10] 0.066 | [11] 0.001 | [12] 0.01 | [13] 0.07 | [14] 0.048 | [15] -0.018 | [16] 0.059

PPT2 isoform 3 (UniProt Q9UMR5)
UniProt Q9UMR5, sequence (Q9UMR5 whole entry, looked up): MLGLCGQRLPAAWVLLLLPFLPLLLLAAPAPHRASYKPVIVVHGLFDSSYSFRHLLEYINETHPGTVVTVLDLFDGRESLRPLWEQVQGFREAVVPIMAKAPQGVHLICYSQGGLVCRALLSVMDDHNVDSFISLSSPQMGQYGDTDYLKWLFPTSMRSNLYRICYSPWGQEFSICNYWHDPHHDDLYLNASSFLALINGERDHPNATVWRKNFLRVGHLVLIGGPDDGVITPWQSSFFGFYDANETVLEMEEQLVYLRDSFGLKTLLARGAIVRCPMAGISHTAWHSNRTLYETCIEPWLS
inactive: erlotinib 0.038 | [1] -0.113 | [2] 0.001 | [3] 0.014 | [4] -0.012 | [5] -0.057 | [6] 0.042 | [7] 0.01 | [8] 0.043 | IRAK-1-4 Inhibitor I 0.122 | ibrutinib 0.03 | [9] 0.068 | ralimetinib -0.001 | [10] -0.022 | [11] -0.019 | [12] -0.026 | [13] 0.002 | [14] -0.038 | [15] -0.015 | [16] -0.013

PTP4A1 (UniProt Q93096)
UniProt Q93096, sequence (Q93096 whole entry, looked up): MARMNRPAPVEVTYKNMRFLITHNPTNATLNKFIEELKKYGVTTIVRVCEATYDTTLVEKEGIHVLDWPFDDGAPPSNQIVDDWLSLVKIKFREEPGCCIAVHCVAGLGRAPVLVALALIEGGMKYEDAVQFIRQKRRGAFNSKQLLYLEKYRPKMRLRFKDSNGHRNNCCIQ
inactive: erlotinib -0.005 | [1] 0.01 | [2] 0.014 | [3] -0.001 | [4] -0.013 | [5] -0.022 | [6] -0.086 | [7] 0.05 | [8] -0.066 | IRAK-1-4 Inhibitor I -0.014 | ibrutinib 0.011 | [9] 0.027 | ralimetinib 0.015 | [10] -0.071 | [11] -0.031 | [12] -0.113 | [13] -0.007 | [14] -0.012 | [15] -0.048 | [16] 0
